Compounds with a hit are over-represented: about 2.8% of the library has one in this group of screens.
BRCA1 expr act = qHTS Assay to Identify Small Molecule Activators of BRCA1 Expression; MCF7-BRCA1-FFLuc reporter, luminescence, 48 h; response scale: scaled: vehicle 0%, 10 µM genistein 100%; Potency, µM (series often up to 46.1 µM), without a hit: at the highest dose activation, hits mostly activators; 380,000 compounds, 1.1% hits; AID 624202, 2012; note: nearly all actives have a fitted effect of over 80% in size
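Activators of BRCA1 expression were detected as increased firefly luciferase luminescence in engineered MCF7 cells after 48 h compound incubation. Signals were scaled to genistein 10 microM as full activation.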
GLP-1R agonist = qHTS of GLP-1 Receptor Agonists; Potency, µM (highest dose often 45.6 µM), inactives show at the top dose activation, most hits filed as activators; 380,000 compounds, 0.007% hits; HEK293 GLP-1R CRE-luciferase, luminescence, 4-6 h; cells express a hypersensitive GLP-1R form; note: % of control where 0% means no effect
Target sequence (P43220 whole entry, looked up): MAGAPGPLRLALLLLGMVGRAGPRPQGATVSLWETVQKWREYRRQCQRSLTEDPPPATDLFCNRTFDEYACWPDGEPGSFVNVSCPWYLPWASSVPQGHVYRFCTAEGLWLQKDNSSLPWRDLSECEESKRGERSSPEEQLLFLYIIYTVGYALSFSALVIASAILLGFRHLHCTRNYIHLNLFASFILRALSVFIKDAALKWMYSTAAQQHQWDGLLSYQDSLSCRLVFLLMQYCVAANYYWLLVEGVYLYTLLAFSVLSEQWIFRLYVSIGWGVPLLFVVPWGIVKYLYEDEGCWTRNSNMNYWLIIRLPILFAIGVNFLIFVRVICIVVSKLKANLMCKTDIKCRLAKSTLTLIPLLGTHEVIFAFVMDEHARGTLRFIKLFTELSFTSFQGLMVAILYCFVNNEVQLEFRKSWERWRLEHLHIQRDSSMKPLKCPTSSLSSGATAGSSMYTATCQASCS
Mito fusion yeast = qHTS Assay for Small Molecule Inhibitors of Mitochondrial Division or Activators of Mitochondrial Fusion. Potency, µM (doses to about 46.1 µM), inactives show at the top dose growth rescue (activation), hits mostly activators. S. cerevisiae fusion-defective mutant growth rescue, CellTiterGlo 48 h. 320,000 compounds, 0.23% hits. AID 485298, 2010; note: % of control where 0% means no effect; nearly all actives have a fitted effect of over 45% in size
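Luminescent cell viability in 1536-well qHTS format served as the measure of rescued growth in ts fusion-mutant S. cerevisiae cultured on non-fermentable YPEG for 48 hours at 37C.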
HEK293 tox = qHTS of GLP-1 Receptor Inverse Agonists: Cytotox Screen; HEK293 cAMP-luciferase reporter cells, luminescence, 24 h; Potency, µM (series often up to 38.3 µM), for inactives: top-dose activity change, negative = inhibition, most hits filed as inhibitors; 410,000 compounds, 0.13% hits; AID 624418, 2012;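 note: loss of luciferase light is scored as toxicity; % is set by controls: 0 for no effect and ±100 for the full control effect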
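Luminescence readout: signal drop marks cytotoxicity. Plated cells grew 12 h at 37 °C, 5% CO2, received 23 nL compound for 24 h, then got luciferase reagent, read after 12 min at RT.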
GLP-1R inv ag = qHTS of GLP-1 Receptor Inverse Agonists (Inhibition Mode) | Glucagon-like peptide 1 receptor (Homo sapiens), P43220 | HEK293 GLP-1R CRE-luciferase, luminescence, 24 h; GLP-1R form is constitutively active | Potency, µM (series often up to 38.3 µM), for the others: top-dose activity change, negative = inhibition, hits mostly inhibitors | 410,000 compounds, 1.6% hits | AID 624417, 2012; note: % is set by controls: 0 for no effect and ±100 for the full control effect; nearly all actives have a fitted effect of over 55% in size
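qHTS in 1536-well format: reporter HEK293 cells expressing constitutive GLP-1R activity in DMEM + 10% Nu serum, 24 hr with compounds at 37 deg C, luminescence read after 12 min with detection reagent.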
Starred values were filed as active, the others as inactive; u = inconclusive; x = no result shown; [ ] = another dose, or the depositor's remark. Calls come from the whole dose curve; as a rule, active = well fitted curve in the direction sought with a large enough effect; inconclusive = small, poorly fitted or top-dose-only effect, or another doubt; inactive = no such curve, though single readings can be large; an effect the other way counts as inactive or inconclusive. Potency is the fitted concentration of half-maximal effect.

SMILES	BRCA1 expr act	GLP-1R agonist	Mito fusion yeast	HEK293 tox	GLP-1R inv ag
CC(=O)c1cccc(NC(=O)Cn2c(SCC(=O)Nc3ccc(F)cc3)nc3ccccc32)c1	x	x	x	-2.0%	u
Cc1ccc(C(=O)N2CCN(c3ncccn3)CC2)cc1NC1=NC2CS(=O)(=O)CC2S1 (configuration not stated)	16.9%	-1.4%	-2.4%	7.1%	-6.7%
COc1ccccc1CN1CN(S(=O)(=O)c2ccccc2)c2nc3ccccc3nc21	-17.4%	9.1%	7.0%	-25.4%	2.82µM*
CCOC(=O)/C(=C/c1c2ccccc2cc2ccccc12)NC(=O)c1ccccc1	-30.6%	-2.4%	5.5%	17.5%	4.47µM*
O=C(Nc1ccc(/C=C/c2nc3ccccc3o2)cc1)c1cccc(C(F)(F)F)c1	u	-0.8%	-4.3%	8.5%	3.16µM*
COc1cc(NC(=O)NC(C)(C(F)(F)F)C(F)(F)F)cc(OC)c1OC	-2.3%	17.1%	-0.6%	8.7%	u
COC(=O)c1ccc(C(=O)NC2CCCc3c2cnn3-c2cc(F)cc(F)c2)nc1 (configuration not stated)	-62.1%	5.0%	3.9%	-6.8%	u
O=C(Nc1ccc(Nc2ccccc2)cc1)c1ccc(Cl)cc1	-4.3%	6.5%	x	-11.4%	u
O=C(CCc1ccccc1)N=C1SC2CS(=O)(=O)CC2N1Cc1ccc(F)cc1 (configuration not stated)	-0.4%	-4.9%	-4.5%	0.2%	-20.9%
CCCOc1ccc(CNC(=O)CCCN2C(=O)CSc3c2c(C)nn3-c2ccccc2)cc1	-14.3%	x	x	-5.7%	u
CC(=O)Nc1ccc(S(=O)(=O)NC2CCSc3ccccc32)cc1 (configuration not stated)	-25.4%	8.1%	-2.0%	1.1%	5.2%
O=C1OC(c2ccccc2)=N/C1=C\N1CCCCC1	7.94µM*	6.8%	0.4%	3.2%	52.2%
O=C(NCCSCc1ccc(Cl)cc1Cl)c1ccc(CN2CCOCC2)cc1	-19.3%	1.1%	6.6%	2.0%	10µM*
CCN(CC)S(=O)(=O)c1cc(C(=O)OCC(=O)NC2CCCc3ccccc32)ccc1C (configuration not stated)	1.6%	1.2%	-6.4%	-1.6%	u
Cc1ccc(S(=O)(=O)Cc2ccc(C(=O)N3CCN(c4cccc(C)c4C)CC3)o2)cc1	-62.3%	13.1%	15.6%	u	5.01µM*
Cc1sc2ncnc(N3CCC(C(=O)N(C)CC(=O)Nc4ccccc4Br)CC3)c2c1C	-45.2%	-12.4%	-0.4%	u	u
CC(C)c1ccc(NC(=S)Nc2ccc3cn[nH]c3c2)cc1	u	0.0%	-8.3%	u	u
Cc1ccc(C2=NN(S(C)(=O)=O)C(c3ccc4c(c3)OCO4)C2)cc1 (configuration not stated)	u	11.0%	-1.4%	-4.8%	2.9%
Cc1ccc(NC(=O)CCCc2ccccc2)nc1	11.2µM*	11.4%	-7.1%	-0.3%	8.8%
Cc1ccc2[nH]c3c(c2c1)CN(C(=O)CN1CCN(Cc2ccc4c(c2)OCO4)CC1)CC3	-35.3%	-2.7%	-3.9%	-17.6%	3.55µM*
O=C(OCC1OC(n2ccc(=O)[nH]c2=O)C2OC12)c1ccccc1 (configuration not stated)	-6.4%	11.6%	x	-11.3%	4.3%
Nc1ncnc(Sc2ccccc2)c1[N+](=O)[O-]	-35.3%	0.1%	0.0%	-23.1%	u
O=C(CSc1nc2ccccc2[nH]1)c1ccccc1F	2µM*	6.8%	-6.5%	1.4%	0.5%
O=C(c1ccc(Br)o1)N(Cc1ccccc1)Cc1ccccc1	-2.3%	18.5%	u	-8.7%	10µM*
CN1C(=O)c2ccccc2Sc2ccc(NC(=O)NCc3ccccc3Br)cc21	x	x	x	-16.5%	u
SMILES	BRCA1 expr act	GLP-1R agonist	Mito fusion yeast	HEK293 tox	GLP-1R inv ag
COc1ccc2nc(NC(=O)CSc3ccccc3)sc2c1	10µM*	14.7%	7.3%	-0.6%	u
O=c1cc(O)cc(/C=C/c2ccc(O)c(O)c2)o1	x	x	16.4µM*	x	x
CC(C)c1ccc(C(=O)N/N=C/c2cccc(Cl)c2Cl)cc1	u	-6.6%	-3.6%	-9.1%	0.5%
Cc1ccc(C(=O)c2ccccc2C(=O)OCC(=O)Nc2ccc(SC(F)F)cc2)cc1	-52.4%	-6.8%	u	7.4%	8.91µM*
CC(O)(c1cccc(F)c1)c1nc(-c2cccc(C(=O)O)c2)cs1 (configuration not stated)	100.5%	0.0%	x	3.6%	24.5%
COc1ccc(/C=C2/CSC/C(=C/c3ccc(OC)c(OC)c3)C2=O)cc1OC	-85.1%	8.9%	x	-34.9%	5.01µM*
CCOC(=O)c1sc(N/N=C/c2cccc(C)c2)nc1C	2.82µM*	0.2%	-4.9%	-11.1%	50.5%
COc1cccc2c1OCC(C(=O)Nc1nccs1)=C2	4.47µM*	9.8%	-14.1%	-13.8%	15.3%
O=C(c1ccccc1)[C@H]1CC=CC[C@H]1C(=O)O	20.9%	-5.4%	-1.9%	-17.3%	-0.6%
COc1ccc(C(=O)NC(=S)Nc2ccc(CN3CCOCC3)cc2)cc1Br	-83.6%	-8.3%	-18.3%	u	12.6µM*
Cn1cc(CN2CCCC(C(=O)Nc3ccc(-c4cccc(F)c4)cc3)C2)cn1 (configuration not stated)	-33.9%	-1.7%	-5.5%	-11.1%	4.47µM*
Cc1ccc(NC(=O)N2CCCCCC2)cc1	7.94µM*	8.5%	-2.7%	-4.1%	u
Cc1cccc(C(=O)OCC(=O)c2ccc3c(c2)OCCO3)c1O	6.31µM*	11.7%	x	2.4%	-16.3%
Cc1ccc2nc(-c3ccc(Cl)cc3)c(Cc3cccc(Cl)c3)n2c1	9.5%	0.5%	x	u	u
CCNc1nc(NC(C)CC)nc(Oc2ccc(OCC)nn2)n1 (configuration not stated)	-45.6%	11.1%	3.1%	0.2%	-6.3%
Cc1ccc(Nc2nc(CSc3nnc(-c4ccccc4C)n3C)cs2)cc1	44.8%	-2.2%	20.0%	2.8%	u
CCCCNc1ccc2c(c1)C1CC2CCN1C(=O)OCc1ccccc1 (configuration not stated)	8.91µM*	19.3%	x	19.9%	u
CNc1nc(C)c(C(=O)OCc2ccccc2)s1	11.2µM*	u	8.4%	-16.3%	0.0%
